# LGR2 antag = inhibitors of bursicon-induced Drosophila LGR2 receptor cAMP signaling; actives 0.35% (n = 380,000); inhibition, % at 9.99 µM; HEK293 LGR2, CRE-luciferase, bursicon-stimulated, 4 h;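 active = drop in luminescence signal, shown as inhibition above about 50% in the replicate tests, limit read from the data, passing the limit was not always enough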;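 note: agonist challenge used bursicon conditioned medium at about half maximal strength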
# PGC1a acetyl inh = modulators of PGC1a acetylation | U2OS PGC1a acetylation, AlphaScreen anti-acetyl-lysine; with virally co-expressed GCN5 acetyltransferase | inhibition, % at 15.6 µM | actives 0.17% (n = 350,000);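 active = every replicate shows inhibition of at least 40%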;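 note: 0% = neutral control wells and 100% = positive control wells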
# PAX8 reporter = inhibitors of PAX8 transcriptional activity in RMG-I cells; inhibition, % at 12.6 µM; RMG-I TPO-luciferase reporter, SteadyGlo, 24 h; actives 1.2% (n = 360,000); AID 652154;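 active = mean replicate inhibition at least 60% with every replicate also reaching 60%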;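 note: luciferase light reporting Pax8 driven TPO promoter activity; plate controls were median of neutral control wells for no effect and mitoxantrone controls for full effect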
# EWS-Fli block = blocks EWS/Fli oncoprotein-driven transcription. A673 NR0B1-luciferase reporter, viability-normalised. inhibition, % at 12.6 µM. actives 0.67% (n = 350,000);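 active = mean inhibition of at least 50% after viability correction, with every replicate also passing that limit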;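 note: firefly luciferase signal divided by Alamar Blue viability fluorescence both relative to DMSO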
# TRPM1 prom inh = reduces MITF-dependent TRPM1 promoter luciferase signal; SK-MEL-5 TRPM1 promoter luciferase, 24 h; inhibition, % at 12.5 µM; actives 0.83% (n = 330,000);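 active = mean inhibition across replicates of 60% or more, whatever share of single replicates reaches that level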
# EBV LMP1 NFkB = reduces LMP1-driven NF-kappaB luciferase signal | actives 0.69% (n = 350,000) | inhibition, % at 12.5 µM | LMP1-induced NF-kappaB luciferase reporter cells, luminescence; in the data active = inhibition above about 41%;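 note: 0% = neutral control wells and 100% = reference inhibitor control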
# Active calls of the source: *; ? = inconclusive; · = no result given; ! = a repeat was not active. Sampled rows, rich in hits. Any-hit rate of the full collection: about 2.2%.
SMILES,LGR2 antag,PGC1a acetyl inh,PAX8 reporter,EWS-Fli block,TRPM1 prom inh,EBV LMP1 NFkB
Cc1cccc(S(=O)(=O)N2CC[C@@H]3[C@H]2c2cc(C4=CCCCC4)ccc2N[C@@H]3CO)c1,-19.5,-6.0,90.7*,7.5,·,·
C[C@@H]1CCCCO[C@H](CN(C)CC2CCCCC2)[C@H](C)CN([C@@H](C)CO)C(=O)c2cc(NC(=O)Nc3ccc(F)cc3)ccc2O1,16.4,26.5,8.2,57.9*,·,·
C[C@@H]1CN([C@H](C)CO)C(=O)c2cc(NS(=O)(=O)c3cn(C)cn3)ccc2O[C@@H](C)CCCCO[C@H]1CN(C)Cc1ccc(C(=O)O)cc1,-5.5,7.6,5.5,-10.9,·,·
C(#Cc1ccccc1)C[N+]1(CC#Cc2cccc3ccccc23)CCCC1,15.1,·,63.4*,8.2,?,1.3
COC(=O)c1ccc(CC(=O)c2ccc(O)cc2O)o1,·,-2.8,·,·,19.3,-0.2
O=C(NC1CC1)C1CCN(S(=O)(=O)c2ccc(Cl)c([N+](=O)[O-])c2)CC1,11.5,-20.4,50.5,49.8,75.2*,-15.8
CC(C)=CCNc1ncnc2c1c(C#N)cn2C1OC(CO)C(O)C1O (configuration not stated),28.0,3.9,87.2*,32.8,-1.2,-29.9
Cc1noc(C)c1NC(=O)N(C)C[C@@H]1OCc2ccccc2-c2ccccc2C(=O)N([C@@H](C)CO)C[C@@H]1C,-5.4,2.8,-20.4,-4.7,·,·
COC(=O)COc1c(/C=C\c2nc(O)c([N+](=O)[O-])c(=O)[nH]2)cccc1OC,3.8,55.0*,-10.1,9.5,7.2,0.1
Cc1ccc(NC(=O)c2nc[nH]c2C(=O)NCCCCCCNC(=O)c2[nH]cnc2C(=O)Nc2ccc(C)cc2)cc1,6.2,8.1,0.7,3.8,4.6,-36.8
CCCCCCCn1c2c(c(=N)c3ccccc31)CCC2,27.2,-24.4,100.4*,58.1*,85.8*,21.3
N#CC1c2ccccc2-c2ccccc2N1C(=O)c1ccccc1 (configuration not stated),0.7,-3.1,57.8,54.5*,·,11.9
CC(=O)Nc1ccc2c(c1)C(=O)N(C)[C@H]1CC[C@@H](CC(=O)NCc3ccccc3)O[C@@H]1CO2,-6.5,-1.9,0.7,10.7,·,·
Cc1ccc(S(=O)(=O)Nc2ccc3c(c2)C(=O)N([C@H](C)CO)C[C@H](C)[C@H](CN(C)Cc2ccc(C(=O)O)cc2)O3)cc1,4.8,6.5,3.8,-16.1,·,·
O=C(CSC(=S)N1CCCCC1)c1ccccc1,67.3*,7.4,-40.8,63.8*,-17.3,5.4
C[C@@H]1CN([C@H](C)CO)C(=O)CCCn2nncc2CO[C@@H]1CN(C)S(=O)(=O)c1cn(C)cn1,1.9,100.7*!,-18.5,-5.1,·,-5.1
CCn1c(O)c(N=Nc2ccc3ccccc3n2)c2ccccc21,-63.9,·,-215.6,-121.1,-117.8,-38.2
CN(C)CC(=O)N1[C@@H]2c3ccc(-c4ccc(F)cc4)c(=O)n3C[C@@H]2[C@@H](CO)[C@@H]1C(=O)NC1CCCC1,7.5,·,-14.3,-5.0,·,·
COc1cccc(S(=O)(=O)N[C@H]2C=C[C@H](CC(=O)NCc3ccc(F)cc3)O[C@@H]2CO)c1,-3.4,-0.3,-0.9,0.0,·,·
C[C@@H]1CCCCO[C@H](CN(C)Cc2ccccc2)[C@@H](C)CN([C@@H](C)CO)C(=O)c2cc(NC(=O)Nc3ccc4c(c3)OCO4)ccc2O1,-10.6,-0.8,6.5,-63.5,·,·
C[C@@H]1CCCCO[C@@H](CN(C)C(=O)Nc2ccc(F)cc2)[C@H](C)CN([C@H](C)CO)C(=O)c2cc(NC(=O)NC3CCCCC3)ccc2O1,4.6,-9.7,59.4,-7.8,·,·
C[C@H](CO)N1C[C@H](C)[C@@H](CN(C)CC2CCCCC2)Oc2ccc(NC(=O)Nc3ccc4c(c3)OCO4)cc2CC1=O,18.4,3.8,90.2*,-0.1,·,·
COc1ccc(S(=O)(=O)N2CCC(NC(=O)C3CCCCC3)CC2)cc1,-11.1,·,-2.0,5.7,1.0,46.2*
COc1ccc(-n2nc(C(=O)c3cccs3)cc(-c3nc4ccccc4[nH]3)c2=N)cc1,·,14.4,-4.2,·,58.9,59.0*
CC(C)NC(=O)N(C)C[C@H]1Oc2c(NC(=O)CCCCCC(=O)Nc3ccccc3N)cccc2C(=O)N([C@H](C)CO)C[C@H]1C,-6.9,-3.8,-17.5,-5.5,·,·
